Assay in all cases: DAPPL (digital affinity profiling via proximity ligation, sequencing); 10 mM Tris-HCl pH 7.5, 50 mM NaCl, 1 mM DTT, 4% glycerol, room temperature, 30 min; GST-TFs on glutathione beads, 16-mer random dsDNA library, 0.1% formaldehyde crosslink after washing; high values mean tight binding
Holding throughout (settings): protein: recombinant; tags: N-terminal GST; dsDNA, one strand shown

One assay has as its target SPIB (Homo sapiens, UniProt Q01892 1-262). The essentials: (§1)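 Binding signal is given per hexamer as its read frequency for a factor divided by its frequency in the tag-only sample. GST-fused human transcription factors were expressed in yeast, captured on glutathione beads, barcoded with DNA and pooled with that sample, then incubated with 200 nmole of a 16-mer random double-stranded DNA library in Tris/NaCl/DTT/glycerol buffer for 30 min at room temperature. The pools were then washed, crosslinked, proximity-ligated, amplified by PCR and sequenced on an Illumina NextSeq500.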

The next assay concerns the target ELF4 (Homo sapiens, UniProt Q99607 1-663). The gist of the method: as §1
A further assay addresses T1, ELK1 (Homo sapiens, UniProt P19419 1-428).
T1 sequence: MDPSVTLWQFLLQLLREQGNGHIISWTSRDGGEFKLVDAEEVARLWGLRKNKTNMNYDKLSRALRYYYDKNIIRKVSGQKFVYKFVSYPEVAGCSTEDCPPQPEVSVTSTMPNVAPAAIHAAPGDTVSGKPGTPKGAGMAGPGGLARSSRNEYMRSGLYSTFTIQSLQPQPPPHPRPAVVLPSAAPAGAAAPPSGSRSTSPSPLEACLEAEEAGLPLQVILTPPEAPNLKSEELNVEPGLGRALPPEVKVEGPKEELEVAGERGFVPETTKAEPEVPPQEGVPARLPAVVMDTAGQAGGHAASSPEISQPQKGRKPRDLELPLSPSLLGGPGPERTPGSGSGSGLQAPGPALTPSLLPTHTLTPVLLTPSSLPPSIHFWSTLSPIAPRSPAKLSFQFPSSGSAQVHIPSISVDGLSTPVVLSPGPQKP
The essentials: as §1

The next assay addresses ELF1 (Homo sapiens, UniProt P32519 1-619). The gist of the method: as §1
The next assay concerns the target T2, EHF (Homo sapiens, UniProt Q9NZC4 1-300).
T2 sequence: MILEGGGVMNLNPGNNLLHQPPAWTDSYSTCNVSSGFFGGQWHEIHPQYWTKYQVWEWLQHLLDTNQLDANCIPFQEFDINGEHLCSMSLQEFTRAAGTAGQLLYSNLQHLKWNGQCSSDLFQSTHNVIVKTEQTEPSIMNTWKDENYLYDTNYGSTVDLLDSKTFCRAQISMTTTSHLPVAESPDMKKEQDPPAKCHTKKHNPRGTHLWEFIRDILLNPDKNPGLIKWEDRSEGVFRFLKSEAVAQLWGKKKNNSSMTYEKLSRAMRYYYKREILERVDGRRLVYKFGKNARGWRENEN
The gist of the method: as §1

Another assay deals with SPI1 (Homo sapiens, UniProt P17947 1-270). The essentials: as §1
Another assay has as its target T3, ELK3 (Homo sapiens, UniProt P41970 1-407).
T3 sequence: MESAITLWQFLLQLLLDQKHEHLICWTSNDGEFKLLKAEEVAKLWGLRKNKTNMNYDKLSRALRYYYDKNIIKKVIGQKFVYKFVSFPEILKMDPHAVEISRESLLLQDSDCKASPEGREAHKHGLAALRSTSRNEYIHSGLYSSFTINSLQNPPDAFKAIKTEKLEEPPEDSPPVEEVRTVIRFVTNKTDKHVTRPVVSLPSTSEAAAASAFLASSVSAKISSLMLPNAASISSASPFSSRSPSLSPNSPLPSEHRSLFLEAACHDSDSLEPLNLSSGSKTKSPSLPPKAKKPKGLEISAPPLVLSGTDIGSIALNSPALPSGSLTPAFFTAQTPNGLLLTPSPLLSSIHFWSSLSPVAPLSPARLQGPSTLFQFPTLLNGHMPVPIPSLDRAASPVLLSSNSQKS
The gist of the method: as §1

A further assay addresses T4, ELK4 (Homo sapiens, UniProt P28324-2 1-405).
T4 sequence: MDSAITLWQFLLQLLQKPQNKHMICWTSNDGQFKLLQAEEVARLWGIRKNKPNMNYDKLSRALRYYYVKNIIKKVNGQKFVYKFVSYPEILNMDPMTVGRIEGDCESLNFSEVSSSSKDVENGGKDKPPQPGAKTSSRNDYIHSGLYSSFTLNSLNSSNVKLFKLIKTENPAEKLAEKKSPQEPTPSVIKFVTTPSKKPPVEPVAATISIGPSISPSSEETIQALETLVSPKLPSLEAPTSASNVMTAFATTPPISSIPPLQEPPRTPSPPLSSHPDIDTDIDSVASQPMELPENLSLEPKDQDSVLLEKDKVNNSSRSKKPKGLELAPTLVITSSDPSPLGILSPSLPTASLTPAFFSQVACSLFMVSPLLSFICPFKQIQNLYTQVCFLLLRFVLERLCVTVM
The gist of the method:
as §1

A further assay concerns the target T5, ETV2 (Homo sapiens, UniProt O00321 1-342).
T5 sequence: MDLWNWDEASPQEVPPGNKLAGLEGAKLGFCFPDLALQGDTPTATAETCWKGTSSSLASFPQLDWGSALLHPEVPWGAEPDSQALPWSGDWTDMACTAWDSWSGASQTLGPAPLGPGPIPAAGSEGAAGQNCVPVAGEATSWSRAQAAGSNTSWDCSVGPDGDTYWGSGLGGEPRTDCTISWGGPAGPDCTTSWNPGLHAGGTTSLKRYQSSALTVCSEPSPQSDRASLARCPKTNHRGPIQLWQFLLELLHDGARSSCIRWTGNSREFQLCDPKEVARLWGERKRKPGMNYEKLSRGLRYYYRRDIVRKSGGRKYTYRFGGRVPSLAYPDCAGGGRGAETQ
The gist of the method:
as §1

Another assay has as its target T6, ELF3 (Homo sapiens, UniProt P78545 1-371).
T6 sequence: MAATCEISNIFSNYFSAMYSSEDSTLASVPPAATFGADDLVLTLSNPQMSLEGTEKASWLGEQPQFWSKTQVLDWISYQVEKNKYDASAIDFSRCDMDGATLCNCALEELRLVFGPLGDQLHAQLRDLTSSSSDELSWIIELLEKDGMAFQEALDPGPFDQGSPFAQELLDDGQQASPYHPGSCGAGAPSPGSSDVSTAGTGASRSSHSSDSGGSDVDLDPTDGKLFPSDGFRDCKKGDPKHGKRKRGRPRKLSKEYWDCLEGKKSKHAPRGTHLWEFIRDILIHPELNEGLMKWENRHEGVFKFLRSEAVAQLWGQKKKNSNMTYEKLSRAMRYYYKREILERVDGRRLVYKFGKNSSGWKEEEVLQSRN
The essentials: as §1

The target in another assay is CRX (Homo sapiens, UniProt O43186 1-299). The essentials:
as §1

The next assay concerns the target T7, ERF (Homo sapiens, UniProt P50548 1-548).
T7 sequence: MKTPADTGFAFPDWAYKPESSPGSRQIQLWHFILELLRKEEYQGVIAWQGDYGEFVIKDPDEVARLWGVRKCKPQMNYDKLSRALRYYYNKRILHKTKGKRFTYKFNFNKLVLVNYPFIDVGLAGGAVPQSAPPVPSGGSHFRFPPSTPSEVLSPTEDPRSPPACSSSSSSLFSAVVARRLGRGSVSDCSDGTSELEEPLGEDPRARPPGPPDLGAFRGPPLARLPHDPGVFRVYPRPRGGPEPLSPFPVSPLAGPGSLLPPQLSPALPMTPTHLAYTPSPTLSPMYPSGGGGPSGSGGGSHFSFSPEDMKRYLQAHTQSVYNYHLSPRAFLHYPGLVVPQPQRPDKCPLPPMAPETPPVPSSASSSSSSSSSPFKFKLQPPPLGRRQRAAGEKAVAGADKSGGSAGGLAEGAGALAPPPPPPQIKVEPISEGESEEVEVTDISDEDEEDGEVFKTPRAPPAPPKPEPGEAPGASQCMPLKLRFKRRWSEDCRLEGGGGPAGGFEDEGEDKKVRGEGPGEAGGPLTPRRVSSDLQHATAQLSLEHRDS
The gist of the method: as §1

In the next assay the target is T8, SPDEF (Homo sapiens, UniProt O95238 1-335).
T8 sequence: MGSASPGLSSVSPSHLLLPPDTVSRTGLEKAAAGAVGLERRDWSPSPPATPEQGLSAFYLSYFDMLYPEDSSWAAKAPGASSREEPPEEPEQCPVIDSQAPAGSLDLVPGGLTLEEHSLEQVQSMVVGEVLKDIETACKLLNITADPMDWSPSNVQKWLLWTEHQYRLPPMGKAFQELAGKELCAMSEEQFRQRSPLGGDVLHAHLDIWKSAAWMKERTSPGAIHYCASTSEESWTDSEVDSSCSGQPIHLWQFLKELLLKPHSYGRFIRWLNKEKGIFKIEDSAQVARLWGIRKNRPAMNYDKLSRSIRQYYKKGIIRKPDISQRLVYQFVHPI
The gist of the method:
as §1

The target of the next assay is T9, ETV7 (Homo sapiens, UniProt Q9Y603 1-341).
T9 sequence: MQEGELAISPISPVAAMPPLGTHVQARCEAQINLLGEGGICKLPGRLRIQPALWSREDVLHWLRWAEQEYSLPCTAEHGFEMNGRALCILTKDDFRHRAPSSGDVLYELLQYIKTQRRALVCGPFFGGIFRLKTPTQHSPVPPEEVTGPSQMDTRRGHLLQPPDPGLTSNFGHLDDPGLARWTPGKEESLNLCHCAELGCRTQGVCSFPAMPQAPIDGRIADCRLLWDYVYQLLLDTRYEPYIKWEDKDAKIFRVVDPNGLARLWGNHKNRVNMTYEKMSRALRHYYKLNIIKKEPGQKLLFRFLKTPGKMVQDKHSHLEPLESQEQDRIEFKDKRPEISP
The gist of the method: as §1

For a further assay, the target named is T10, ETV3 (Homo sapiens, UniProt P41162-2 1-143).
T10 sequence: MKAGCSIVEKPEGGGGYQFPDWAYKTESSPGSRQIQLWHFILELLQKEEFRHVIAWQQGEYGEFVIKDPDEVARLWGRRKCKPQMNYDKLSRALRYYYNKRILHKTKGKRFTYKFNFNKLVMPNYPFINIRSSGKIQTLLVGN
The gist of the method: as §1

Chain of ELF4 (Q99607 whole entry): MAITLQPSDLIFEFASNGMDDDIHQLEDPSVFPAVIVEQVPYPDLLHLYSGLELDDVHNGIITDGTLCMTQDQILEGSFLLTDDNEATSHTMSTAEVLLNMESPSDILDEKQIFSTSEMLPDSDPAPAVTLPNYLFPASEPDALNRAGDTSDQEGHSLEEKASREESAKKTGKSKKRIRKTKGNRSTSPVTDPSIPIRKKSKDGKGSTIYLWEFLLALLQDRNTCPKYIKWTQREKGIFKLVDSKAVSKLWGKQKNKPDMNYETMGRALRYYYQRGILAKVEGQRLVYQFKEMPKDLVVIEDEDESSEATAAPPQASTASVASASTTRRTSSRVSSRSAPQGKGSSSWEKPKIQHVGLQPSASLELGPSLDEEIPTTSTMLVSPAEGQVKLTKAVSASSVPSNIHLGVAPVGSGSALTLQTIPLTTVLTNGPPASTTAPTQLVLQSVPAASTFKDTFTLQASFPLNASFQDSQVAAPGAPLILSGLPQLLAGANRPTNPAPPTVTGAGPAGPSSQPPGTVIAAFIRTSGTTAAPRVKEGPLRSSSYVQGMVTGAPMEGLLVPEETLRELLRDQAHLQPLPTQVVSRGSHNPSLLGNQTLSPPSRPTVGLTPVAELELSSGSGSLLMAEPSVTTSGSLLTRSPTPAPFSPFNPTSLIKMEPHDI
Chain of CRX (O43186 whole entry): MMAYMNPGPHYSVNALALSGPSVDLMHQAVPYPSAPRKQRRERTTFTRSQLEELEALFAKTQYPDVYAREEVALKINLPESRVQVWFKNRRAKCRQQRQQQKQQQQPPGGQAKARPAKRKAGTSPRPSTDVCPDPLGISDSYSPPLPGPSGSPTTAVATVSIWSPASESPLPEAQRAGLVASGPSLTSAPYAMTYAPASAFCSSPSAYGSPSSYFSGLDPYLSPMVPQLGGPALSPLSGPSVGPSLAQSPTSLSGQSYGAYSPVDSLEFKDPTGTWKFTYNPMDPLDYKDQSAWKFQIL
Chain of SPIB (Q01892 whole entry, the tested form may be a part): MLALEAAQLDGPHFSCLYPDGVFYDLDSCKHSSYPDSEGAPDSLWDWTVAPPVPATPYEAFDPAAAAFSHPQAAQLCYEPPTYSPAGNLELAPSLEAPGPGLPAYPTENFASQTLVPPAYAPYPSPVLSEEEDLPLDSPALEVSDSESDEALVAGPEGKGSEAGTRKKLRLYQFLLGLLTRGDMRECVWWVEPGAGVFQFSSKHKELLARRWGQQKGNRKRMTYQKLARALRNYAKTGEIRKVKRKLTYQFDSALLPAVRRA
Chain of ELF1 (P32519 whole entry): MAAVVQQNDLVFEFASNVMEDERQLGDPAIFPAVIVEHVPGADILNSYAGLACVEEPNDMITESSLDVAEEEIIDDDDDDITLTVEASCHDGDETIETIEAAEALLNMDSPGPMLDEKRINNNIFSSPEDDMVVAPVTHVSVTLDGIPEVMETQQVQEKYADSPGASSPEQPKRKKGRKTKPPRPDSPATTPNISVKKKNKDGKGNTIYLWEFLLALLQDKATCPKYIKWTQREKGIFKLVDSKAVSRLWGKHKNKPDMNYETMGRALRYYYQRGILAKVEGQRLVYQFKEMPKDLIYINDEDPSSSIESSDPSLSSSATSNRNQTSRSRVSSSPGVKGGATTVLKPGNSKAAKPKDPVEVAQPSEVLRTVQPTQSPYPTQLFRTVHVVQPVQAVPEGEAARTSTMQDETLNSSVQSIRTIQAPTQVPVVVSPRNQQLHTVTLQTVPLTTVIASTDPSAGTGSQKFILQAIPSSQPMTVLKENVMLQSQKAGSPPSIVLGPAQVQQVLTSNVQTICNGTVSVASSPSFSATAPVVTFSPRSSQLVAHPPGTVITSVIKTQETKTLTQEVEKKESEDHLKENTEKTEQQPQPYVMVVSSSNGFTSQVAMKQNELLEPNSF

Regarding CCGCGG, the binding signal was 1.04 fold enrichment (6-mer frequency, TF over GST control) with SPIB and 1.01 fold enrichment (6-mer frequency, TF over GST control) with ELF4.
Take TAACGT: the binding signal in the assay with ELK1 is 1.02 fold enrichment (6-mer frequency, TF over GST control); with ELF1, 1.01 fold enrichment (6-mer frequency, TF over GST control); in the assay with EHF, 1.02 fold enrichment (6-mer frequency, TF over GST control); in the assay with SPI1, 1.03 fold enrichment (6-mer frequency, TF over GST control); with ELK3 it was 1.08 fold enrichment (6-mer frequency, TF over GST control); with ELF4, 1.01 fold enrichment (6-mer frequency, TF over GST control). The binding signal with ELK4 was 1.06 fold enrichment (6-mer frequency, TF over GST control); in the assay with ETV2 it was 1.02 fold enrichment (6-mer frequency, TF over GST control); with ELF3, 1.06 fold enrichment (6-mer frequency, TF over GST control); with CRX, 1.16 fold enrichment (6-mer frequency, TF over GST control); in the assay with ERF it was 1.07 fold enrichment (6-mer frequency, TF over GST control); in the assay with SPDEF it was 1.05 fold enrichment (6-mer frequency, TF over GST control). Besides, the binding signal with ETV7 is 1.01 fold enrichment (6-mer frequency, TF over GST control); with ETV3 it was 1.04 fold enrichment (6-mer frequency, TF over GST control).

The record behind these values is article PMC7862700, “An all-to-all approach to the identification of sequence-specific readers for epigenetic DNA modifications on cytosine”.
